Measured values from the supplement of paper PMC10498489.
Screen size: about 2,300 compounds; about 330 (14%) showed activity.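 How the source made its calls: active = median modified Z-score above 1.96; inactive = 1.96 or below.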 These entries were drawn from the full list.

system: HepG2 Srxn1-GFP reporter cells (+30 nM CDDO-Me); experiment: Srxn1-GFP intensity median modified Z-score relative to plate median; higher = stronger NRF2 / oxidative stress reporter activation, active = hit call of the paper; conditions: 10 µM; exposure time: 24h
Summary of the method: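 Each value is the replicate median of a per-plate modified Z-score for GFP intensity in HepG2 Srxn1-GFP BAC reporter cells. The cells (20,000 per well, 96-well plates, three replicate plates) received compound at 10 μM together with an NRF2 activator at 30 nM for 24 h, in ≤0.1% DMSO. Cytoplasmic GFP was quantified per cell from confocal images of formaldehyde-fixed, Hoechst-stained cells, leaving out images with fewer than 100 cells, and scaling used 1.4826 × median absolute deviation.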

Srxn1-GFP intensity median modified Z-score, inactive:
COC(=O)[C@@]1(C)CCC[C@]2(C)c3ccc(O)c(C(C)C)c3CCC12 (some centres undefined) [euspeclibcmpd1676] 1.46
CCOC(=O)OC(C)OC1=C(C(=O)N=c2cccc[nH]2)N(C)S(=O)(=O)c2ccccc21 (stereo not drawn) [euspeclibcmpd1195] 0.103
C/C(=C\CO)CC[C@H](C)CCC[C@H](C)CCCC(C)C [euspeclibcmpd1621] -0.0936
O=C(/C=C/C(=O)Oc1ccccc1C(=O)O)Oc1ccccc1C(=O)O [euspeclibcmpd1772] -0.354
C#C[C@]1(O)CCC2C3CCC4=Cc5oncc5C[C@]4(C)C3CC[C@@]21C (some centres undefined) [euspeclibcmpd81] -0.371
CC(=O)[C@@]1(O)CCC2C3=CC(Cl)=C4CC(=O)C5CC5[C@]4(C)C3CC[C@@]21C (some centres undefined) [euspeclibcmpd1156] -0.345
CC(C)c1ccc2oc3[nH]c(=N)c(C(=O)O)cc3c(=O)c2c1 [euspeclibcmpd492] 1.12
CCn1cc(C(=O)O)c(=O)c2cc(F)c(N3CCN(C(=O)CCSC)CC3)cc21 0.401
CC(C)(CO)C(=O)C(O)NCCCO (centres undefined) [euspeclibcmpd2316] -0.0436
CC(C)(CO)C(=O)C(O)NCCCO (centres undefined) [euspeclibcmpd2342] -0.119
OCCN1C[C@@H](O)[C@@H](O)C(O)C1CO (some centres undefined) [euspeclibcmpd679] 0.73
N=C(N)N=C(N)N1CCOCC1 [euspeclibcmpd1191] -0.583
COc1ccc([C@H]2Oc3cc(OC)cc(OC)c3C[C@H]2O)cc1 [euspeclibcmpd1383] 0
CN(C)CCN(Cc1ccc(Cl)cc1)c1ccccn1 [euspeclibcmpd1219] -0.833
COc1ccc(=NS(=O)(=O)c2ccc(N)cc2)[nH]n1 [euspeclibcmpd409] -0.327
COc1ccc2c(c1)c(CC(=O)OC/C=C/Cl)c(C)n2C(=O)c1ccc(Cl)cc1 0.367
O=P(O)(O)C(O)(Cc1cccnc1)P(=O)(O)O [euspeclibcmpd2383] -0.244
CCC1C(=O)OC[C@@H]1Cc1cncn1C (some centres undefined) [euspeclibcmpd2263] 0.439
CC(C)CCOc1ccc2[nH]c(-c3cc(NCCc4cn5c(n4)SCC5)ccn3)cc2c1 0.892
NC[C@H]1O[C@H](OC2[C@@H](N)C[C@@H](N)[C@H](O[C@H]3O[C@H](CO)[C@@H](O)[C@H](N)[C@H]3O)[C@H]2O)[C@H](O)[C@@H](O)[C@@H]1O (some centres undefined) [euspeclibcmpd168] -0.199
CC(=O)O[C@H]1CCC2(C)C3=C(CCC2C1(C)C)[C@]1(C)CCC(C(C)CCC=C(C)C)[C@@]1(C)CC3 (some centres undefined) [euspeclibcmpd2332] -0.0515
CC12CCC(=O)CC1=CCC1C2[C@@H](O)CC2(C)C1CC[C@]2(O)C(=O)COP(=O)(O)O (some centres undefined) [euspeclibcmpd153] -0.722
CC(=CC(=O)OCCCCCCCCC(=O)O)C[C@@H]1OC[C@H](C[C@@H]2O[C@H]2[C@@H](C)[C@H](C)O)[C@@H](O)[C@H]1O [euspeclibcmpd851] 0.838
CC(CCC(=O)O)[C@H]1CCC2C3CC[C@@H]4CCCC[C@]4(C)C3CC[C@@]21C (some centres undefined) [euspeclibcmpd1329] 1.64
CC(=O)N[C@@H]1[C@@H](OC(C)C(=O)O)[C@H](O)[C@@H](CO)O[C@H]1O (stereo partly drawn) [euspeclibcmpd2433] -0.153
C[C@@H]1CCC2[C@](C)(CO)[C@@H](O)CC[C@]2(C)[C@@]12CC[C@@](CO)(CCO)O2 (some centres undefined) [euspeclibcmpd1570] -0.216
O=C(NC(Cc1cc(=O)[nH]c2ccccc12)C(=O)O)c1ccc(Cl)cc1 (centres undefined) [euspeclibcmpd1178] 0.0863
O=c1c2cc(O)c(O)cc2oc2cc(O)c(C3O[C@H](CO)[C@@H](O)[C@H](O)[C@H]3O)c(O)c12 (stereo partly drawn) [euspeclibcmpd1520] -0.904

Srxn1-GFP intensity median modified Z-score, active:
O=c1[nH]c(=O)n(C2C[C@H](O)[C@@H](CO)O2)cc1C(F)(F)F (some centres undefined) [euspeclibcmpd660] 2.21
Oc1oc(O)c2c1C1CCC2O1 [euspeclibcmpd1748] 3
O=C(CC(=O)c1ccccc1)c1ccccc1 [euspeclibcmpd1779] 2.2
CC(C)(O)c1ccccc1CC[C@@H](SCC1(CC(=O)O)CC1)c1cccc(/C=C/c2ccc3ccc(Cl)cc3n2)c1 [euspeclibcmpd2362] 8.32
C[C@@H]1CC[C@H]2[C@@H](C)C(O)O[C@@H]3O[C@]4(C)CC[C@@H]1[C@]32OO4 (some centres undefined) [euspeclibcmpd1251] 3.33
CC1(C)CCC[C@]2(C)[C@H]3CC(=O)O[C@]3(C)CC[C@@H]12 [euspeclibcmpd1513] 11.6
